Results filed as inconclusive are left out. Entries that show only a call come without a potency. Active and inactive are the calls of the source. Unless noted, calls follow the shape of the full dose curve.
Experiments:
[1] = qHTS assay to identify small molecule agonists of the peroxisome proliferator-activated receptor delta (PPARd) signaling pathway - cell viability counter screen (AID 743211; active = well fitted curve in the direction sought with a large enough effect in the repeat runs; an effect the other way counts as inactive or inconclusive; also: nearly all actives have a fitted effect of over 55% in size)
Procedure, shortened: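 Counter screen for cytotoxicity run in parallel with the PPARd reporter screen. Beta-lactamase reporter HEK293H cells exposed to compounds 17 h; ATP-based CellTiter-Glo luminescence quantified viability.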

[2] = target: Peroxisome proliferator-activated receptor delta (Homo sapiens) (UniProt Q03181); experiment: qHTS assay to identify small molecule antagonists of the peroxisome proliferator-activated receptor delta (PPARd) signaling pathway (AID 743215; active = well fitted inhibition curve with a large enough effect in the signal ratio in the repeat runs, not every such curve was filed as active; the % refers to the signal ratio;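 also: cells stimulated with agonist L165041 at 300 nM final during compound exposure; series mostly up to about 62 µM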)
Sequence of Peroxisome proliferator-activated receptor delta (Homo sapiens) (Q03181 whole entry, looked up): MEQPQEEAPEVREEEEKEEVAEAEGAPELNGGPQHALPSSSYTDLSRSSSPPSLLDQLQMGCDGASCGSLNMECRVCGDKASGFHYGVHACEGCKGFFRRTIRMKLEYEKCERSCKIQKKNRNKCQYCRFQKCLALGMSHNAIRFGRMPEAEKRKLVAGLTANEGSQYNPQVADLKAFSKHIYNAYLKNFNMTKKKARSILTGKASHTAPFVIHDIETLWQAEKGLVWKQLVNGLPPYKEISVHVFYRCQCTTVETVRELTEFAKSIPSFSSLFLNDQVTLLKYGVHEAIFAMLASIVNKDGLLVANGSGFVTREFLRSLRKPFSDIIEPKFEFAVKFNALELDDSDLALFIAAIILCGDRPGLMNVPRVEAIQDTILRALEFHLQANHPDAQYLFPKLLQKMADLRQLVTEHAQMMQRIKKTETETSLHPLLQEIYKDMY
Procedure, shortened: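 HEK293H GeneBLAzer PPARd UAS-bla reporter cells; cpd + L165041 300 nM final, 17 h 37 C; LiveBLAzer B/G FRET substrate 2 h RT; fluorescence intensity read-out. Antagonist mode.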

[3] = target: Bile acid receptor (Homo sapiens) (UniProt Q96RI1); experiment: qHTS assay to identify small molecule antagonists of the farnesoid-X-receptor (FXR) signaling pathway (AID 743217; active = well fitted inhibition curve with a large enough effect in the signal ratio in the repeat runs, not every such curve was filed as active; the % refers to the signal ratio)
Sequence of Bile acid receptor (Homo sapiens) (Q96RI1 whole entry, looked up): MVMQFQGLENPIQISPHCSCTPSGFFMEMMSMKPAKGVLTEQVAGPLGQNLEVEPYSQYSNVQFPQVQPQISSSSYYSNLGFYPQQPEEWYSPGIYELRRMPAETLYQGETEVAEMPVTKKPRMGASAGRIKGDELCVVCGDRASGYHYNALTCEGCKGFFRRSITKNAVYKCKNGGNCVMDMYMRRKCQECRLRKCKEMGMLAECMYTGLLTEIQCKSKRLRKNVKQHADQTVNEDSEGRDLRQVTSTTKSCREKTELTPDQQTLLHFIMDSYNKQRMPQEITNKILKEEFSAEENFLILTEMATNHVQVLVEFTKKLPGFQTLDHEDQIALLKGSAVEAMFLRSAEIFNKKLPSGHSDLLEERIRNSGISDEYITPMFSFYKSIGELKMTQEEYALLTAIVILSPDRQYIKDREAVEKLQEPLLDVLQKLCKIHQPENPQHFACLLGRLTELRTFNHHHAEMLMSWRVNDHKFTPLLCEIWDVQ
Procedure, shortened: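 Read-out: beta-lactamase FRET fluorescence (LiveBLAzer B/G substrate, 2 h, room temperature) in GeneBLAzer FXR-UAS-bla HEK 293T cells. Compounds were co-dosed with 50 uM chenodeoxycholic acid (final) and incubated 16 h at 37 °C.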

[4] = target: Bile acid receptor (Homo sapiens) (UniProt Q96RI1); experiment: qHTS assay to identify small molecule agonists of the farnesoid-X-receptor (FXR) signaling pathway (AID 743220; active = well fitted activation curve with a large enough effect in the signal ratio in the repeat runs, not every such curve was filed as active; the % refers to the signal ratio)
Procedure, shortened: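 FXR-UAS-bla HEK 293T cells carrying a UAS-driven beta-lactamase reporter were plated for 5 h at 37C/5% CO2, then exposed to DMSO-dissolved Tox21 10K compounds for 16 h at 37C. A LiveBLAzer B/G FRET substrate was loaded for 2 h at room temperature before fluorescence reading.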

[5] = qHTS assay to identify small molecule antagonists of the farnesoid-X-receptor (FXR) signaling pathway - cell viability counter screen (AID 743221; active = well fitted cell-killing curve with a large enough effect in the repeat runs, not every such curve was filed as active; also: nearly all actives have a fitted effect of over 50% in size)
Procedure, shortened: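 Multiplexed counter screen: viability of FXR-bla HEK 293T cells under agonist stimulation by chenodeoxycholic acid (50 uM, final) and test compound for 16 h at 37 C, measured by CellTiter-Glo luminescence in the reporter wells.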

[6] = target: Vitamin D3 receptor (Homo sapiens) (UniProt P11473); experiment: qHTS assay to identify small molecule agonists of the vitamin D receptor (VDR) signaling pathway (AID 743222); also: potency is read from the fitted curve at half-maximal effect
Sequence of Vitamin D3 receptor (Homo sapiens) (P11473 whole entry, looked up): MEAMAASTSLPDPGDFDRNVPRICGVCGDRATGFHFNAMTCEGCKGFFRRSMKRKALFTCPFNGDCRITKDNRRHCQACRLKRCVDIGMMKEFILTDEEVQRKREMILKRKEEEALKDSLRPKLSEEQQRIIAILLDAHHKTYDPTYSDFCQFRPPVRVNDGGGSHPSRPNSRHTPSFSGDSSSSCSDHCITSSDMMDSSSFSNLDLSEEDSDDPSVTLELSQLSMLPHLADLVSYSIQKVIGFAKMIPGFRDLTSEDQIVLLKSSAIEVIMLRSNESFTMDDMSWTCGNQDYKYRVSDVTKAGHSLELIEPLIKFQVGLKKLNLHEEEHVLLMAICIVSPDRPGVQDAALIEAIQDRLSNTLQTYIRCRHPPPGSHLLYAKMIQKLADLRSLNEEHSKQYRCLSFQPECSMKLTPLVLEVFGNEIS
Procedure, shortened: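 Beta-lactamase reporter readout (LiveBLAzer B/G FRET, 2 h RT) in VDR-bla cells after 16 h compound treatment at 37C, 5% CO2; cells pre-incubated 4 h before pin transfer of DMSO solutions.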

[7] = qHTS assay to identify small molecule agonists of the vitamin D receptor (VDR) signaling pathway - cell viability counter screen (AID 743224; active = well fitted curve in the direction sought with a large enough effect in the repeat runs; an effect the other way counts as inactive or inconclusive; also: series mostly up to about 63 µM; nearly all actives have a fitted effect of over 50% in size)
Procedure, shortened: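 Cytotoxicity counter screen: VDR-bla cells, 16 h compound exposure at 37C, 5% CO2; CellTiter-Glo luminescence, 30 min RT, same wells as bla read.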

[8] = qHTS assay to identify small molecule agonists of the NFkB signaling pathway - cell viability counter screen (AID 1159515); also: series mostly up to about 61 µM; nearly all actives have a fitted effect of over 55% in size
Procedure, shortened: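 ME-180 NFkB-bla cells, 2,000/well; overnight attach; compound 5 hr, 37 C/5% CO2; LiveBLAzer substrate 1.5 hr RT; then CellTiter-Glo in same wells, 30 min RT, luminescence read.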

[9] = qHTS assay to identify small molecule agonists of the endoplasmic reticulum stress response signaling pathway (AID 1159516; active = well fitted activation curve with a large enough effect in the signal ratio in the repeat runs, not every such curve was filed as active; the % refers to the signal ratio; also: potency is read from the fitted curve at half-maximal effect)
Procedure, shortened: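 HeLa ESRE-bla reporter line; cpd 5 h, 37 C/5% CO2; LiveBLAzer B/G FRET substrate 2 h RT; ex 405, em 460/530 nm.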

[10] = qHTS assay to identify small molecule agonists of the endoplasmic reticulum stress response signaling pathway - cell viability counter screen (AID 1159517);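 also: HeLa cells carrying an ER stress response element beta-lactamase reporter; series mostly up to about 61 µM; nearly all actives have a fitted effect of over 50% in size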
Procedure, shortened: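 Cpd-treated ESRE-bla HeLa (5 hr, 37 C) → LiveBLAzer 2 hr RT → CellTiter-Glo 30 min RT → luminescence.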

[11] = qHTS assay to identify small molecule antagonists of the retinoid-related orphan receptor gamma (ROR-gamma) signaling pathway - cell viability counter screen (AID 1159520; active = well fitted curve in the direction sought with a large enough effect in the repeat runs; an effect the other way counts as inactive or inconclusive; also: nearly all actives have a fitted effect of over 50% in size)
Procedure, shortened: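 Tet-on ROR gamma CHO cells (1,000/well) were plated 4 hr, given compounds in DMSO for 2 hr at 37 C, then induced with 1 uM final doxycycline for 16 hr. Viability was read as ATP by CellTiter-Glo luminescence after 30 min.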

[12] = target: Nuclear receptor ROR-gamma (Homo sapiens) (UniProt P51449); experiment: qHTS assay to identify small molecule antagonists of the retinoid-related orphan receptor gamma (ROR-gamma) signaling pathway (AID 1159521; active = well fitted curve in the direction sought with a large enough effect in the repeat runs; an effect the other way counts as inactive or inconclusive)
Procedure, shortened: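 Cells were plated, rested 4 h at 37 C, exposed to compounds for 2 h, then given 1 uM final doxycycline hyclate to induce RORγ expression. After 16 h, ONE-Glo luminescence from the ROR response element reporter was measured.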

[13] = target: Retinoic acid receptor RXR-alpha (Homo sapiens) (UniProt P19793); experiment: qHTS assay to identify small molecule agonists of the RXR signaling pathway (AID 1159527); also: nearly all actives have a fitted effect of over 35% in size; also: potency is read from the fitted curve at half-maximal effect
Sequence of Retinoic acid receptor RXR-alpha (Homo sapiens) (P19793 whole entry, looked up): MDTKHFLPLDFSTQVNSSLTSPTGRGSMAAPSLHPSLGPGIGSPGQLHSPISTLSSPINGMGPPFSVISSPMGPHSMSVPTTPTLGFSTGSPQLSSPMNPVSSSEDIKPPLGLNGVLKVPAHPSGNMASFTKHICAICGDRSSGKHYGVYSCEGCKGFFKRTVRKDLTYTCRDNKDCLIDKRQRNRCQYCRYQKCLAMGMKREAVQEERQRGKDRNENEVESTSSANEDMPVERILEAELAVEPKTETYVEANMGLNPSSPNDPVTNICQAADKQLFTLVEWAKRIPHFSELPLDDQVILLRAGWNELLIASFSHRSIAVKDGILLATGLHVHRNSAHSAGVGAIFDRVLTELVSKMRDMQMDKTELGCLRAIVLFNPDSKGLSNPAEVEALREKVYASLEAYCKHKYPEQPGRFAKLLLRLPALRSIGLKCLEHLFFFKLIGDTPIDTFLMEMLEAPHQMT
Procedure, shortened: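 Cells plated at 2,000/well, rested 5 hr at 37 C, pin-dosed with DMSO compound solutions, incubated 16 hr, then loaded with B/G FRET substrate for 2 hr at RT before dual-emission fluorescence reading.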

[14] = qHTS assay to identify small molecule agonists of the farnesoid-X-receptor (FXR) signaling pathway - cell viability counter screen (AID 743218; active = well fitted curve in the direction sought with a large enough effect in the repeat runs; an effect the other way counts as inactive or inconclusive; also: nearly all actives have a fitted effect of over 45% in size)
Procedure, shortened: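 Luminescence from CellTiter-Glo, read after 30 min at RT, reports viability of GeneBLAzer FXR-UAS-bla HEK 293T cells treated 16 h with compounds in the wells used for the beta-lactamase reporter.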

[15] = target: Vitamin D3 receptor (Homo sapiens) (UniProt P11473); experiment: qHTS assay to identify small molecule antagonists of the vitamin D receptor (VDR) signaling pathway (AID 743223; active = well fitted inhibition curve with a large enough effect in the signal ratio in the repeat runs, not every such curve was filed as active; the % refers to the signal ratio)
Procedure, shortened: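 Cells carrying a VDR-driven beta-lactamase reporter (VDR-bla) were co-treated with compound and 3 nM final 1alpha,25-dihydroxyvitamin D3 for 16 h at 37C; reporter activity was measured as FRET substrate fluorescence after 2 h at room temperature.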

[16] = qHTS assay to identify small molecule antagonists of the vitamin D receptor (VDR) signaling pathway - cell viability counter screen (AID 743225; active = well fitted curve in the direction sought with a large enough effect in the repeat runs; an effect the other way counts as inactive or inconclusive; also: nearly all actives have a fitted effect of over 50% in size)
Procedure, shortened: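 HEK293T VDR-bla; cpd + 1a,25-(OH)2D3 3 nM final, 16 h 37C/5% CO2; B/G FRET substrate 2 h RT; then CellTiter-Glo 30 min RT, luminescence.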

[17] = qHTS assay to identify small molecule agonists of the AP-1 signaling pathway (AID 1159526)
[18] = target: Peroxisome proliferator-activated receptor delta (Homo sapiens) (UniProt Q03181); experiment: qHTS assay to identify small molecule agonists of the peroxisome proliferator-activated receptor delta (PPARd) signaling pathway (AID 743212); also: potency is read from the fitted curve at half-maximal effect
Procedure, shortened: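 Cells expressing a UAS-driven beta-lactamase reporter (PPARd-bla HEK293H) were given test compounds after a 5 h settle and kept at 37 C. Reporter activity was then measured as FRET fluorescence using LiveBLAzer B/G substrate.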

[19] = qHTS assay to identify small molecule agonists of the AP-1 signaling pathway - cell viability counter screen (AID 1159525); also: nearly all actives have a fitted effect of over 55% in size
Procedure, shortened: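 Each titration point was normalised to DMSO and tetra n-octyl ammonium bromide controls. The read was Cell Titer Glo luminescence after 30 min at RT, following 5 h compound exposure of ME-180 AP-1-bla cells at 37 °C.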

[20] = qHTS assay to identify small molecule antagonists of the peroxisome proliferator-activated receptor delta (PPARd) signaling pathway - cell viability counter screen (AID 743213; active = well fitted curve in the direction sought with a large enough effect in the repeat runs; an effect the other way counts as inactive or inconclusive; also: nearly all actives have a fitted effect of over 50% in size)
Procedure, shortened: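 Luminescence from CellTiter-Glo, added after the bla read and incubated 30 min at room temperature, gives viability of HEK293H PPARd-bla cells exposed to compounds for 17 h at 37 C with 300 nM L165041.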

Compound | Potency [1] | Potency [2] | Potency [3] | Potency [4] | Potency [5] | Potency [6] | Potency [7] | Potency [8] | Potency [9] | Potency [10] | Potency [11] | Potency [12] | Potency [13] | Potency [14] | Potency [15] | Potency [16] | Potency [17] | Potency [18] | Potency [19] | Potency [20]
CC(Cc1ccc(O)cc1)NCC(O)c1cc(O)cc(O)c1 (stereo not drawn) | inactive | inactive | inactive | inactive | inactive | inactive | inactive | inactive | inactive | inactive | inactive | inactive | inactive |  |  |  |  |  |  | 
O=[N+]([O-])c1cccc2cccc([N+](=O)[O-])c12 | inactive |  | inactive | inactive | inactive | inactive | inactive | inactive | inactive | inactive | inactive | inactive | inactive | inactive | inactive | inactive | inactive |  |  | 
O=c1c2ccccc2c(=O)c2c1cc(Cl)c1[nH]c3c([nH]c12)c(Cl)cc1c(=O)c2ccccc2c(=O)c13 | inactive | inactive | inactive | inactive | inactive | inactive | inactive | inactive | inactive | inactive | inactive | inactive | inactive | inactive | inactive |  |  | inactive | inactive | 
CNN |  |  |  |  |  |  | inactive | inactive | inactive | inactive | inactive |  | inactive | inactive |  | inactive | inactive |  | inactive | inactive
CC(=O)[O-].CC(=O)[O-].O.O.O.[Pb+2] |  |  |  |  |  |  |  | inactive | 0.0776 µM (active) | inactive | inactive |  | inactive | inactive |  | inactive | inactive |  |  | 
CCCCN(CCCC)C(=S)S |  |  |  |  | inactive | inactive | inactive | inactive | inactive | inactive | inactive |  | inactive | inactive |  |  |  |  | inactive | inactive
CC1CN1 (stereo not drawn) | inactive | inactive |  |  | inactive |  | inactive | inactive | inactive | inactive | inactive |  | inactive | inactive |  | inactive | inactive | inactive |  | inactive
NC1CCC(CC2CCC(N)CC2)CC1 (stereo not drawn) | inactive | inactive | inactive |  | inactive |  | inactive | inactive | inactive | inactive | inactive |  |  |  |  |  | inactive | inactive | inactive | inactive
c1csc(-c2ccc(-c3cccs3)s2)c1 | inactive |  | inactive |  | inactive | 24.5 µM (active) | inactive | inactive | 49 µM (active) | inactive | inactive |  | 21.9 µM (active) | inactive |  | inactive |  | 43.6 µM (active) | inactive | inactive
CCCC[N+]1(C)CCCC1 (tested in a mixture with another compound) | inactive |  |  |  |  |  | inactive | inactive | inactive | inactive | inactive |  | inactive | inactive |  |  | inactive |  |  | 
CC[N+]1(CC)CCC(OC(=O)C(O)(c2ccccc2)c2ccccc2)C1 (stereo not drawn) |  |  | inactive | inactive | inactive | inactive | inactive | inactive | inactive | inactive | inactive |  | inactive | inactive | inactive | inactive | inactive |  | inactive | inactive
[Cl-].[Cl-].[Cl-].[Yb+3] | inactive |  |  |  | inactive |  |  | inactive | inactive | inactive | inactive |  |  | inactive |  |  | inactive |  | inactive | inactive
c1ccc2nc(N3CCNCC3)ccc2c1 |  |  |  |  |  |  |  | inactive | inactive | inactive | inactive |  |  |  | inactive | inactive | inactive |  | inactive | 
CNC(=O)/C=C(\C)OP(=O)(OC)OC |  | inactive | inactive | inactive | inactive | inactive | inactive | inactive | inactive | inactive | inactive |  |  |  | inactive | inactive | inactive | inactive | inactive | inactive
Oc1ccc2[nH]cc(CCCCN3CC=C(c4ccccc4)CC3)c2c1 |  |  | inactive |  | inactive |  | inactive | inactive | 4.25 µM (active) | inactive | inactive |  | inactive |  |  | inactive |  |  | inactive | 
CC(=O)[O-].CC(=O)[O-].CC(=O)[O-].[Cr+3] | inactive |  |  |  | inactive |  | inactive | inactive | inactive | inactive | inactive |  | inactive | inactive |  | inactive |  |  | inactive | inactive
CC[C@]1(O)CC[C@H]2[C@@H]3CCC4=CCCC[C@@H]4[C@H]3CC[C@@]21C |  | inactive |  | inactive | inactive | inactive | inactive | inactive | inactive | inactive | inactive |  |  | inactive |  | inactive |  | inactive | inactive | inactive
ClC(Cl)C(Cl)(Cl)Cl |  | inactive | inactive | inactive | inactive | inactive | inactive | inactive | inactive | inactive | inactive |  | inactive | inactive |  |  | inactive | inactive | inactive | 
CC(Cc1ccccc1)N(C)Cc1ccco1 (stereo not drawn) | inactive | inactive | inactive |  | inactive | inactive | inactive | inactive | inactive | inactive | inactive |  | inactive | inactive | inactive | inactive |  |  | inactive | inactive
CCCCN(CCCC)C(=S)[S-].CCCCN(CCCC)C(=S)[S-].[Ni+2] |  |  |  |  | inactive | inactive | inactive | inactive | inactive | inactive | inactive |  | inactive | inactive | inactive | inactive | inactive |  | inactive | inactive
